# Assay results reported in PubChem BioAssay (NCATS).
# Inconclusive results are not listed. Where a call stands in place of a potency, no number is given. Calls of active or inactive are those of the source. Calls come from the whole dose curve; as a rule, active = well fitted cell-killing curve with a large enough effect; inconclusive = small, poorly fitted or top-dose-only effect; inactive = flat fitted curve, though single readings scatter.
# Assay: Identifying Small Molecule Inhibitors of Pancreatic Cancer Stem Cells (SN12C, Adherent) (AID 1259358);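 note: cell survival measured after 48 h of compound exposure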
# Details: viability/growth inhibition; series mostly up to 46.1 µM
# Text: Progenitor-like cancer cells, often referred to as cancer stem cells (CSC), are believed to be the drivers of therapeutic resistance and rapid recurrence. CSCs are postulated to reside in specific niches characterized by low oxygen tension, limited nutrient supply, and high redox load. Selectively targeting CSC, alone or in combination with cytotoxic agents, as a means to produce durable remissions is an appealing concept. Modeling these cells in in vitro setting is an important step in finding new therapies and/or targets. Multiple reports highlight that forcing cells in culture into 3-dimensionaly architectures (spheroids) re-establishes key progenitor-like transcriptional signatures. Pancreatic cancer is among the diseases with the most dismal outlook which is driven, largely, by recurance following front-line therapies. […] In hopes of deriving new insight into the targeting of these pancreatic CSCs we examined three established pancreatic cancer cell lines in cytotoxicity assays versus a collection of approved and investigational drugs. Importantly, we screened these lines as traditional monolayer (2D) and spheroid (3D) formats to gain an appreciation of agents with differential activity.
# Multicellular tumor spheroids from Panc1, MiaPaCa-2, and the primary low-passage tissue culture line SB.06 were seeded in stem cell media (SCM) in nonadherent 6-well plates coated with hydrogel (Corning Life Sciences, Chelmsford, Mass) and pancreatic spheres generated for 14 days before screening. Cells were seeded into 1536-well solid-bottom white tissue culture treated Greiner Bio One Plates (789173-F) using a MultiDrop Combi (Thermofisher Scientific) dispenser and a small sterile cassette. One column was media alone to be used as a :"no cells" control. The plates were then covered with sterilized stainless steel gasketed lids from Kalypsys. After allowing cells to attach for 4 hours, 23 nL of test compound or control (negative control DMSO and positive control 9.2 uM Bortezomib-final) were added from a 1536-well polypropylene compound source plate to each well using a 1536 head pin tool from Kalypsys. Cells were then incubated for 48 hours at 37C, 95% relative humidity and 5% CO2. After 48 hours, plates were removed from the incubator and 3 uL of CellTiter-Glo (Promega) was added using an Aurora Flying Reagent Dispenser Bioraptor. Plates were incubated at room temperature for 10 minutes prior to reading the luminescence on the Viewlux (PerkinElmer). The relative luciferase units are used to calculate the percent activity using the activity of DMSO in the cells and no cells columns for normalization of no inhibition and full inhibition respectively.
# Potency is the fitted concentration of half-maximal effect.
row,Structure (SMILES),Potency
1,COc1ncc(-c2ccc3nccc(-c4ccnnc4)c3c2)cc1NS(=O)(=O)c1ccc(F)cc1F,inactive
2,CC(C)(C)c1cc(C(=O)O)c(NC(=O)Nc2ccc3[nH]ncc3c2)s1,inactive
3,N#Cc1ccc(NC(=O)Nc2ccccc2Br)c2n[nH]nc12,inactive
4,CO[C@H]1C=CC=C(C)C(=O)NC2=CC(=O)C(NCCN(C)C)=C(C[C@@H](C)C[C@H](OC)[C@@H](O)[C@@H](C)C=C(C)[C@@H]1OC(N)=O)C2=O,0.0935 µM (active)
5,CC(=O)N(C)C1(c2ccccc2)CCN(CCC[C@]2(c3ccc(Cl)c(Cl)c3)CCCN(C(=O)c3ccccc3)C2)CC1,20.9 µM (active)
6,OC[C@H]1O[C@@H](n2cnc3c2NC=NC[C@@H]3O)C[C@H]1O,inactive
7,COc1ccc(C2CC(c3ccccc3)=NN2c2ccc(S(N)(=O)=O)cc2)cc1 (stereo unspecified),inactive
8,CC(C)(C(=O)NCC(F)(F)C(F)(F)F)C(=O)N[C@@H]1C(=O)Nc2ccccc2-c2ccccc21,inactive
9,c1ccc2c(-c3cnn4cc(-c5ccc(N6CCNCC6)cc5)cnc34)ccnc2c1,26.4 µM (active)
10,CN(C)C1CCN(C(=O)c2ccc(NC(=O)Nc3nc(N4CCOCC4)nc(N4CCOCC4)n3)cc2)CC1,0.0074 µM (active)
11,CC(C)(C)C(=O)Oc1ccc2c(c1)nc(NC(=O)c1cccc([N+](=O)[O-])c1)n2CCCO,inactive
12,COc1cc(N2CCC(N3CCN(C)CC3)CC2)ccc1Nc1ncc(Cl)c(Nc2ccccc2S(=O)(=O)C(C)C)n1,18.7 µM (active)
13,O=C(O)c1ccc(-c2cc3cccnc3c(-c3ccc4nonc4c3)n2)cc1,inactive
14,CO[C@@H](C(=O)N1Cc2[nH]nc(NC(=O)c3ccc(N4CCN(C)CC4)cc3)c2C1)c1ccccc1,0.743 µM (active)
15,O=C1C(Cl)=C(NCCN2CCOCC2)C(=O)c2ncccc21,6.62 µM (active)
16,Clc1ccc(-c2nc3sccn3c2C=NOCc2ccc(Cl)c(Cl)c2)cc1,inactive
17,O=C(O)CCC1CCC(c2cc(F)ccc2F)(S(=O)(=O)c2ccc(Cl)cc2)CC1 (stereo unspecified),inactive
18,CO[C@H]1C[C@@H]2CC[C@@H](C)[C@@](O)(O2)C(=O)C(=O)N2CCCC[C@@H]2C(=O)O[C@H]([C@H](C)C[C@@H]2CC[C@H](OCCO)[C@H](OC)C2)CC(=O)[C@H](C)C=C(C)[C@@H](O)[C@@H](OC)C(=O)[C@H](C)C[C@H](C)C=CC=CC=C1C,18.7 µM (active)
19,COc1cccc2c1CCCC2CCCN1CCN(C2CCCCC2)CC1 (stereo unspecified),16.6 µM (active)
20,CC(C)(C)COc1ccc(-n2cc(C(=O)O)cn2)cc1C#N,inactive
21,CC1=C(/C=C/C(C)=C/C=C/C(C)=C/C(=O)Nc2ccc(O)cc2)C(C)(C)CCC1,inactive
22,CCOC(CN1C(=O)[C@](CC(=O)Nc2ccc(C)cc2)(NC(=O)Nc2ccc(C)cc2)c2ccccc21)OCC,23.5 µM (active)
23,COc1cc2ncnc(-n3nc(-c4ccccn4)nc3N)c2cc1OC,5.9 µM (active)
24,CN1CCN(CCOc2cc(OC3CCOCC3)c3c(Nc4c(Cl)ccc5c4OCO5)ncnc3c2)CC1,1.87 µM (active)
25,O=C(N[C@@H](c1ccccc1)[C@@H]1CCCCN1)c1cccc(C(F)(F)F)c1Cl,inactive
26,CS(=O)c1ccc(-c2nc(-c3ccc(F)cc3)c(-c3ccncc3)[nH]2)cc1 (stereo unspecified),inactive
